tim10-1 inh = tim10-1 yeast growth inhibition; S. cerevisiae tim10-1 ts strain growth, BacTiter-Glo, 24 h; 330,000 compounds, 2.2% hits; inhibition, % at 20 µM; AID 463190;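 active = inhibition of at least 40%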;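 note: mutant grown at 25 °C; 0% = DMSO wells with yeast and 100% = wells holding no yeast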
PfHsp90 set2 = growth inhibition of yeast expressing Plasmodium Hsp90. S. cerevisiae expressing PfHsp90, BacTiter-Glo ATP, 48 h; yeast lacking PDR1 and PDR3 efflux regulators. inhibition, % at 9.4 µM. 310,000 compounds, 0.32% hits;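 active = every replicate shows inhibition above about 80%, whatever the replicate mean, limit read from the data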;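 note: 0% = DMSO neutral controls and 100% = 20 µM radicicol positive controls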
TIM10 inh = inhibits growth of TIM10 yeast strain | S. cerevisiae TIM10 strain growth, BacTiter-Glo luminescence, 24 h | AID 463195 | inhibition, % at 10 µM | 330,000 compounds, 1.4% hits;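 active = inhibition of 40% or more at the single tested concentration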;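 note: wild-type TIM10 isogenic control strain grown at permissive 25 °C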
tim23-1 inh = growth inhibitors of tim23-1 mutant yeast | 330,000 compounds, 1.3% hits | inhibition, % at 20 µM | S. cerevisiae tim23-1 growth, BacTiter-Glo luminescence, 24 h;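 active = growth inhibition of the mutant yeast at or above 50%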;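 note: temperature-sensitive mutant grown at 25 °C; plate controls were DMSO-treated mutant yeast for no effect and medium wells lacking yeast for full effect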
NALP3 yeast inh = blocks the NALP3 inflammasome reconstituted in yeast; Yeast reconstituted NLRP3/ASC/caspase-1, beta-gal luminescence, 24 h; inhibition, % at 10 µM; 330,000 compounds, 0.39% hits; AID 2825;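 active = inhibition of 50% or more; inactive = inhibition below 50%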;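 note: plate controls were induced DMSO wells for no effect and uninduced yeast grown without galactose for full effect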
SKKanGAS inh = SKKanGAS growth inhibition. S. pyogenes SKKanGAS, kanamycin growth, BacTiter-Glo, 6 h. inhibition, % at 7.5 µM. 300,000 compounds, 1.3% hits. AID 1662;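 active = mean replicate score, as percent of positive control median, at least 50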;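 note: strain carries kanamycin resistance gene driven by streptokinase promoter and grows in 40 µg/ml kanamycin; loss of luminescence reflects streptokinase promoter inhibition or plain growth inhibition; 0% = median of DMSO wells and 100% = positive control at its reference dose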
tim10-1 conf = confirmation of tim10-1 mutant yeast growth inhibitors; S. cerevisiae tim10-1 ts strain growth, BacTiter-Glo, 24 h; 7,400 compounds, 56% hits; AID 463213; inhibition, % at 20 µM; shares compounds with tim10-1 inh;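 active = inhibition of yeast growth at or above a set limit in either of two repeat tests at 20 µM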;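 note: tim10-1 mutant grown at permissive 25 °C to find synthetic lethal compounds; 0% = DMSO yeast wells and 100% = medium wells without yeast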
Starred values were filed as active, the others as inactive; ? = inconclusive; nt = no result given. Compounds with a hit are over-represented: about 4.6% of the library has one in this group of screens.

SMILES	tim10-1 inh	PfHsp90 set2	TIM10 inh	tim23-1 inh	NALP3 yeast inh	SKKanGAS inh	tim10-1 conf
Cc1cc(SCC(=O)N2CCN(C(=O)c3ccco3)CC2)c(C)cc1Br	8	-14	6	30	24	nt	nt
N/C(=N\S(=O)(=O)c1cc(C(F)(F)F)cc(C(F)(F)F)c1)c1ccc(Cl)cc1	46*	-97	35	47	15	20	43*
c1ccc(-c2oc3ncnc(NCCCN4CCOCC4)c3c2-c2ccccc2)cc1	22	-1	-23	13	36	15	nt
O=C(c1cn(-c2ccccc2)nc1-c1cccc([N+](=O)[O-])c1)N1CCCCC1	48*	20	24	35	4	-14	34*
Cc1cccc(NC(=O)CSc2nc3ccccc3nc2N2CCCC2)c1C	18	-45	6	24	10	6	nt
Cc1cc(C)cc(OCCCOc2cccc3cccnc23)c1	42*	2	27	37	33	7	33*
CC12CC(c3ccccc3O1)N(C(=O)c1ccco1)C(=S)N2c1ccccc1 (stereo not drawn)	42*	nt	38	46	7	-3	27
Cc1cc(O)c2c(-c3ccccc3)cc(=O)oc2c1	32	-11	31	47	-95	nt	nt
O=C(Nc1ccccn1)c1csc2c1CCCC2	44*	8	21	14	20	2	17
Cc1nc(SCC(=O)N2CCN(c3ccccc3)CC2)c2oc3ccccc3c2n1	48*	-23	31	40	43	14	43*
CCCCn1nc(NC(=O)c2cccs2)c2cc3ccccc3nc21	48*	nt	25	49	6	6	39*
CCC/C(C(=O)NCCO)=C1/c2ccccc2C(=O)N1c1ccccc1	-16	-15	3	-10	-1	nt	nt
N/C(=N\OC(=O)c1cccc([N+](=O)[O-])c1)c1ccccn1	42*	10	31	23	19	16	12
Cc1cc(N2CCC(C(=O)NC3CCCCC3)CC2)nc(-c2ccccc2)n1	45*	-3	27	-7	32	-2	16
CCCCNC(=S)N1CCn2cccc2C1c1ccc(F)cc1 (stereo not drawn)	44*	-24	15	-2	1	10	21
CCc1nc(Nc2ccccc2OC)c2oc3ccccc3c2n1	42*	-15	16	36	-9	-2	17
COc1cccc(/C=N/n2c(C)nc3ccccc32)c1OC	44*	3	39	48	22	-7	31
O=C(Nc1nc(-c2ccccn2)cs1)C12CC3CC(CC(O)(C3)C1)C2	-8	-43	-18	-5	12	?	nt
Cc1nn(-c2ccc3ccccc3c2)c(=O)c2ccccc12	40*	4	35	40	6	11	28
O=C(CCc1ccccc1)NC(=S)Nc1cccc(C(=O)O)c1	-1	-17	-4	0	16	21	nt
Cc1oc(-c2ccc(Cl)cc2)nc1CN1CCCC(C(=O)N2CCN(C(=O)c3ccco3)CC2)C1 (stereo not drawn)	15	nt	-10	13	4	-1	nt
CCSc1ccc2nnc(-c3cccc(F)c3)n2n1	40*	-13	33	38	28	-7	34*
COc1ccccc1OCCNC(=O)c1cccc(S(=O)(=O)NCc2ccccc2)c1	9	0	-3	3	8	nt	nt
O=C1c2ccccc2NC(c2ccc(O)cc2)N1c1ccccc1 (stereo not drawn)	10	18	-5	10	1	1	nt
COc1ccccc1CCC(=O)NNC(=O)c1ccc(Br)cc1	-17	5	-11	-12	19	-1	nt
COc1ccc(C(=O)Nc2ccc(OCc3ccccc3)cc2)cc1[N+](=O)[O-]	4	nt	1	2	12	9	nt
C=CCN(CC=C)C(=S)NC(=O)c1ccc(C)c(Br)c1	35	-47	39	38	30	47	nt
COc1ccc(C(=O)NC(C)CCc2ccccc2)c(O)c1 (stereo not drawn)	31	20	-19	26	11	-4	nt
CC(C)Oc1ccc(C2CC(=O)N(c3cccc(/C=C/C(=O)O)c3)C2=O)cc1 (stereo not drawn)	19	-1	-1	-2	0	5	nt
